An excerpt weighted towards active compounds, which were near 19% of everything screened.
HT1080-NT tox: kills 2HG-producing HT-1080-NT fibrosarcoma cells | 1.6% of 360,000 active | HT-1080-NT fibrosarcoma viability, CellTiter-Glo ATP luminescence, 48 h | Potency, µM (highest dose often 46.1 µM), actives largely listed as cytotoxic | AID 686970;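 note: NT is the 2HG producing partner of a matched IDH1 knockdown line; nearly all actives have a fitted effect of over 55% in size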
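HT-1080-NT; 750 cells/well; 5% FBS RPMI; 48 h compound, 37 degrees C; CellTiter-Glo luminescence; curve fitting and curve-class assignment.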
uPA surface inh: inhibitors of cell surface uPA generation. cell surface uPA generation assay, qHTS. Potency, µM (titrated, usually from 38.3 µM), actives largely listed as inhibitors. 0.31% of 330,000 active. AID 540303; active = well fitted inhibition curve with a large enough effect; inconclusive = small, poorly fitted or top-dose-only effect; inactive = no such curve, though single readings can be large or run the other way; tested in mouse RAW 264.7 cells; note: nearly all actives have a fitted effect of over 55% in size
TDP1 cell CPT: growth inhibition of DT40 Tdp1-/-;hTDP1 cells with camptothecin (screen for TDP1 inhibitors). Potency, µM (titrated, usually from 46.2 µM), most hits filed as inhibitors. 12% of 420,000 active. AID 686979. chicken DT40 Tdp1-/-;hTDP1 cells + 20 nM CPT, ATP luminescence, 48 h; note: nearly all actives have a fitted effect of over 55% in size
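Cell growth measured by CellTiter-Glo luminescence after a minimum 48 h, 37 C compound exposure with 20 nM CPT in Tdp1-knockout DT40 cells stably expressing hTDP1, seeded 400/well; qHTS titration format.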
TDP1 cell noCPT: qHTS for Inhibitors of human tyrosyl-DNA phosphodiesterase 1 (TDP1): qHTS in cells in absence of CPT; AID 686978, 2013; DT40 Tdp1-/- hTDP1 cells, no CPT, ATP luminescence, 48 h; Potency, µM (highest dose often 46.2 µM), most hits filed as inhibitors; 15% of 420,000 active; note: nearly all actives have a fitted effect of over 55% in size
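Seeded 400 DT40-hTDP1 cells/well (vehicle DMSO, no 20 nM CPT); pinned compounds; ≥48 hr at 37 °C; CellTiter-Glo luminescence as viability measure.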
IL-1B inflam inh: inflammasome signaling inhibition, IL-1 beta readout | THP-1 LPS/ATP IL-1B secretion, AlphaLISA, 16 h; hits give low values | activity change, % at 57.5 µM | 4.7% of 360,000 active; in the data active = activity change below about -50%; inconclusive = mostly about -30% to -49%
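Secreted IL-1B measured by AlphaLISA bead assay after 16 h compound exposure of THP-1 cells; compounds (final up to 57.5 uM) added 1 h before LPS (250 ng/mL) and ATP (1.25 mM) stimulation; lower signal means less secretion.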
HT1080 IDH1KD tx: HT-1080 IDH1 knockdown cell toxicity (counter line). HT-1080 IDH1 knockdown viability, ATP luminescence, 48 h. Potency, µM (doses to about 46.1 µM), actives largely listed as cytotoxic. 2% of 360,000 active
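Using the IDH1-knockdown HT-1080 line run in the same batch and compound series as the NT line, viability after 48 h at 37 °C was determined by CellTiter-Glo luminescence and expressed as % activity.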
A number is an active result; – = inactive; ? = inconclusive; · = no result shown; ! = not confirmed by another sample; [ ] = another dose, or the depositor's remark. Unless noted, calls come from the whole dose curve; as a rule, active = well fitted curve in the direction sought with a large enough effect; inconclusive = small, poorly fitted or top-dose-only effect, or another doubt; inactive = no such curve, though single readings can be large; an effect the other way counts as inactive or inconclusive.

SMILES | HT1080-NT tox | uPA surface inh | TDP1 cell CPT | TDP1 cell noCPT | IL-1B inflam inh | HT1080 IDH1KD tx
CCOc1ccc(C2c3c(oc4ccc(C)cc4c3=O)C(=O)N2CCCN2CCOCC2)cc1 (centres undefined) | · | · | – | – | · | ·
O=S(=O)(NCCN1CCOCC1)c1cc(Cl)ccc1Cl | – | – | – | – | – | –
O=C(CN1C(=O)COc2ccc(S(=O)(=O)Nc3ccccc3)cc21)Nc1cccc(Cl)c1 | · | · | 16.4µM | ? | · | ·
CCCC(=O)N1CCC1(C)C(=O)NS(=O)(=O)c1cccc(Cl)c1 (centres undefined) | – | · | – | – | – | ?
CC(=O)c1ccc(Nc2nc(C(N)COCc3ccccc3)cs2)cc1 (centres undefined) | – | · | 23µM | ? | – | –
CCOc1ccc(/C=C/c2nc(C#N)c(N3CCC(C)CC3)o2)cc1 | · | · | 10.3µM | 13µM | · | ·
CC(=O)c1ccc(NC(=O)c2cc(-c3ccc(Cl)c(Cl)c3)on2)cc1 | · | · | – | – | · | ·
O=C(Cc1cc(=O)[nH][nH]1)N/N=C/c1c(Cl)cccc1Cl | – | – | – | – | -100.0! | –
COc1cc(/C=C2\SC(=O)N(CCNC(=O)c3cnc(C)cn3)C2=O)cc(OC)c1OC | – | – | ? | 18µM | – | –
CC(=O)Nc1ccc(S(=O)(=O)N2CCC3(CC2)CC(=O)c2ccccc2O3)cc1 | – | – | ? | ? | – | –
O=C(Cn1cc(C(F)(F)F)cc(Cl)c1=O)NC1CCS(=O)(=O)C1 (centres undefined) | – | – | – | – | – | –
O=C(NCc1ccco1)C1CCCN1C(=O)Nc1ccccc1Cl (centres undefined) | – | – | – | – | – | –
O=C(COC(=O)c1ccc[nH]c1=O)NCC12CC3CC(CC(C3)C1)C2 | – | – | – | – | – | –
CC(=O)n1cc(N(C(=O)CCl)c2ccccc2)c2ccccc21 | 2.6µM | – | 0.65µM | 0.58µM | -92 | 2.6µM
CCOC(=O)C1CCN(C(=O)c2cc3c(C)cc(C)cc3[nH]2)CC1 | ? | – | – | ? | – | –
Cc1c(C(=O)N2CCOCC2)sc2ncnc(N3CCc4ccccc4C3)c12 | – | – | 12µM | 12µM | – | –
Cc1ccc(CS(=O)(=O)CC(C)(O)c2ccccc2)cc1 (centres undefined) | – | – | – | – | – | –
CC(=O)N[C@@H]1C(O[C@H]2O[C@H](C(=O)O)C(O)[C@H](O)[C@H]2O)[C@H](O)[C@@H](CO)O[C@H]1O[C@@H]1C(C(=O)O)O[C@@H](O[C@H]2[C@H](O)[C@@H](CO)OC(O)[C@@H]2NC(C)=O)[C@H](O)[C@H]1O (some centres undefined) | · | · | – | 21.1µM | · | ·
CC1CCCN(S(=O)(=O)c2cccc(C(=O)NCCCN3CCCC3=O)c2)C1 (centres undefined) | – | · | – | – | – | –
C(=N\Nc1ccc2nncn2n1)/c1ccco1 | – | – | – | – | – | –
Cc1cc2oc(=O)cc(CN3CCC(C)CC3)c2cc1C | – | – | – | – | – | –
COc1ccccc1N(C(=O)CNC(=O)c1ccco1)C(C(=O)NCC1CCCO1)c1ccccc1 (centres undefined) | – | – | – | – | – | –
CCCc1nc2ccc(Br)cn2c1Cc1ccccc1 | – | · | 4.6µM | 2.9µM | – | –
CNC(C)C(=O)NC(C(=O)N1CCCC1C(=O)NC1CCCc2ccccc21)C(C)C (centres undefined) | – | – | – | – | – | –
Cc1ccc(-c2cc(C(=O)N3CCN(S(=O)(=O)c4ccc(Br)s4)CC3)[nH]n2)cc1C | · | · | 15µM | 13µM | · | ·
SMILES | HT1080-NT tox | uPA surface inh | TDP1 cell CPT | TDP1 cell noCPT | IL-1B inflam inh | HT1080 IDH1KD tx
COc1ccc(-c2cc(C(=O)Nc3ccc(C)c(C)c3)no2)cc1 | – | – | ? | ? | – | –
CCCCN(C)C(=O)c1nc2ccccn2c1CN1CCN(C/C=C/c2ccccc2)CC1 | – | – | ? | 25.9µM | – | –
COC(=O)c1ccc(-n2nnc(-c3nc(-c4ccc5c(c4)OCO5)no3)c2C)cc1 | · | · | – | – | · | ·
Cc1cc2oc(=O)cc(-c3cc4ccccc4o3)c2cc1O | – | – | 25.9µM | 23.1µM | – | –
CCOc1cc(CNC(=O)CCCn2c(=O)c3cccn3c3cccnc32)cc(OCC)c1OCC | – | – | ? | 23µM | – | –
COc1ccccc1/C=C1\Oc2cc(OC(=O)N3CCOCC3)ccc2C1=O | – | – | 14.6µM | 23.1µM | – | –
C=CCOc1ccc(C[C@H](N)C(=O)NC[C@H]2O[C@@H](n3cc(C)c(=O)[nH]c3=O)C[C@@H]2O)cc1 | – | · | – | – | – | –
CC(C)CN(C(=O)C1=COCCO1)c1c(N)n(Cc2ccccc2)c(=O)[nH]c1=O | – | · | – | – | – | –
CC1CCN(S(=O)(=O)c2ccc(C(=O)Nc3nnc(C4CC4)o3)cc2)CC1 | – | – | 18µM | ? | – | ?
NC(=O)c1cc(N2C(=O)C=CC2=O)ccc1Cl | ? | – | 13µM | 16.4µM | – | 15.8µM
CCCN(C(=O)CCc1nc(-c2ccccc2F)no1)c1ccc(CC)cc1 | · | · | – | ? | · | ·
O=C1C=C(Nc2cccnc2)c2ccccc2C1=O | 23µM | – | 7.3µM | 7.3µM | -70 | 23µM
O=C1C2CCCCN2C(=O)N1CCN1CCN(c2ccc([N+](=O)[O-])cc2)CC1 (centres undefined) | – | – | – | ? | – | –
O=C1c2ccccc2C(=O)N1N(c1ccccc1)c1ccccc1 | – | – | – | – | – | –
COc1ncc(-c2ccc(N3C(c4ccsc4)=Cc4ccc(F)cc4C3CC(C)=O)cc2)cn1 (centres undefined) | – | · | ? | ? | – | –
CCCCCCN1C[C@H](O)[C@@H](n2cc(C3CC3)nn2)C[C@@H]1c1ccccc1 | – | · | ? | 23µM | – | –
CC(=O)Nc1cccc(NC(=O)c2ccc(C(=O)Nc3cccc(NC(C)=O)c3)nc2)c1 | – | – | – | – | – | –
Cc1ccc(C)c(N(CC(=O)NC(C)C)C(=O)CCC(=O)Nc2ccccn2)c1 | – | – | – | – | – | –
CN(C)CCCN=c1cc(-c2ccccc2)oc2ccc(Cl)cc12 | – | – | 10µM | ? | -50 | –
CC1CC(C)CN(S(=O)(=O)c2ccc(C(=O)NCCCn3ccnc3)cc2)C1 (centres undefined) | ? | – | 29µM | ? | – | ?
NC(=O)c1nn2c(C(F)(F)F)cc(-c3ccccc3)nc2c1Br | – | ? | ? | ? | – | –
Cc1ccc(NC(=O)C(=O)NCC(c2cccnc2)N2CCOCC2)cc1C (centres undefined) | · | · | – | ? | · | ·
